Measurements: PubChem BioAssay AID504465 (National Center for Advancing Translational Sciences (NCATS), 2011)
Among all 2,100 compounds or so, about 210 (10%) were called active. Inconclusive results (about 53%) are left out. Some of the results follow. Values without a mark were called inactive. Calls follow the shape of the dose curve; as a rule, active = well fitted inhibition curve with a large enough effect; inconclusive = small, poorly fitted or top-dose-only effect, or effect the other way; inactive = no such curve, though single readings can be large or run the other way.

test: IN Cell qHTS Assay for Inhibitors of the mTORC1 Signaling Pathway in MEF (Tsc2-/-, p53-/-) Cells: Sytravon; details: phospho-rpS6 immunofluorescence, 24 h; series mostly up to 38.3 µM; activity, negative = inhibition: at the top concentration; also: nearly all actives have a fitted effect of over 60% in size
Summary of the method: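 Immunofluorescence of rpS6 phosphorylation (Ser235/236) in mouse embryonic fibroblasts lacking Tsc2 and p53, after 24 h compound exposure; Hoechst-normalized signal imaged, each well scored as % active cells relative to rapamycin (7.5 nM) and DMSO controls.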
Potency is read from the fitted curve at half-maximal effect.

Row | SMILES | activity, negative = inhibition [%] | Potency
1 | CCOC(=O)c1cc(-c2ccc(C)cc2)n(CC(=O)Nc2ccccc2F)c1C | – | 14.7 µM (active)
2 | Cc1cccc(-c2noc(CNC(=O)c3ccc(C)cc3C)n2)c1 | -7.27 | –
3 | Cc1ccc(-c2noc(-c3ccccc3NC(=O)C3CC(=O)N(c4cccc(C)c4)C3)n2)cc1 (centres undefined) | 3.66 | –
4 | COC(=O)c1sc2cccc(F)c2c1S(=O)(=O)N1CCN(c2cccc(OC)c2)CC1 | 0.892 | –
5 | Cc1ccc(C)c(NC(=O)Cn2cc(C(=O)c3cccs3)c3ccccc32)c1 | -9.22 | –
6 | O=c1c2ccccc2n(Cc2c(F)cccc2Cl)c(=O)n1Cc1ccccc1 | 15.6 | –
7 | Cc1nnc(NC(=O)c2nc(S(=O)(=O)Cc3ccccc3)ncc2Cl)s1 | – | 16.5 µM (active)
8 | CN(C)C(=O)c1c(NC(=O)c2ccccc2F)sc2c1CCCC2 | 3.93 | –
9 | COc1ccc(NC(=O)CCc2nc3c(C)nn(-c4ccc(C)cc4)c3n(C)c2=O)cc1 | -1.68 | –
10 | CC(=O)Nc1ccc(NC(=O)c2nc(S(=O)(=O)Cc3ccc(F)cc3)ncc2Cl)cc1 | – | 8.26 µM (active)
11 | CC1CCCCN1S(=O)(=O)c1ccc(C(=O)Nc2sc3c(c2C(N)=O)CC(C)(C)NC3(C)C)cc1 (centres undefined) | 6.25 | –
12 | COc1ccc(NC(=O)c2sc3nc(-c4ccc(OC)cc4)cc(C(F)(F)F)c3c2N)cc1 | 15.3 | –
13 | CCN1CCOC(=O)C1CC(=O)Nc1ccc(C)c(Cl)c1 (centres undefined) | -10.3 | –
14 | CNS(=O)(=O)c1cn(CC(=O)N2CCN(c3cccc(Cl)c3)CC2)cc1S(=O)(=O)NC | -5.97 | –
15 | CC(C)(C)C1CCc2c(sc(NC(=O)c3cccc(Cl)c3)c2C(N)=O)C1 (centres undefined) | – | 7.36 µM (active)
16 | Cc1cccc(Nc2ncc(NC(=O)c3cccc(F)c3)c(Nc3cccc(C)c3)n2)c1 | -24.6 | –
17 | CCCCN(C)CCCNC(=O)C1CCN(c2nc3ccc(CC)cc3s2)CC1 | – | 5.21 µM (active)
18 | COC(=O)c1ccc(C2C=C(c3ccc(Cl)cc3)Nc3nc4ccccc4n32)cc1 (centres undefined) | 0 | –
19 | NS(=O)(=O)c1ccc(CCNC(=O)C2COc3ccccc3C2)cc1 (centres undefined) | 0.324 | –
20 | Cc1ccc(S(=O)(=O)C2(C(=O)Nc3ccc(C(C)C)cc3)CC2)cc1 | 23.2 | –
21 | COc1ccc(NC(=O)CSc2nc3ccccc3n2Cc2cccc(OC)c2)cc1 | – | 11.7 µM (active)
22 | COc1ccc(CNC(=O)c2cc(-c3ccc(OC)c(OC)c3)nc3n[nH]c(-c4ccc(C)cc4)c23)cc1 | – | 14.7 µM (active)
23 | c1ccc(N2CCN(c3ncnc4c3nc3n4CCCCC3)CC2)cc1 | -7.73 | –
24 | Cc1ccc(C2c3c(-c4cc(C)ccc4O)n[nH]c3C(=O)N2Cc2ccco2)cc1 (centres undefined) | -28.4 | –
25 | CCOc1ccc(-c2cc(CCCC(=O)NCCc3ccc(OC)c(OC)c3)no2)cc1 | -10 | –

Row | SMILES | activity, negative = inhibition [%] | Potency
26 | CC1=C(c2ccc(C)c(C)c2)S(=O)(=O)N(Cc2ccc(C(=O)Nc3cc(F)ccc3F)cc2)C1=O | -0.206 | –
27 | CSc1ccc(CCNS(=O)(=O)c2cc(-c3cc(C)no3)ccc2C)cc1 | 1.3 | –
28 | O=C(Nc1ccc(Br)cc1)c1cc(S(=O)(=O)NC2CCCC2)ccc1F | 6.25 | –
29 | CC1=C(C(=O)Nc2ccccc2C)C(c2cccs2)n2nc(SCc3ccccc3)nc2N1 (centres undefined) | -100 | –
30 | Clc1cccc(-n2ncc3c(NC4CCCCC4)ncnc32)c1 | 6.25 | –
31 | O=C(Nc1ccccc1F)c1nc(S(=O)(=O)Cc2ccccc2F)ncc1Cl | – | 2.33 µM (active)
32 | CC(=O)c1cccc(NS(=O)(=O)c2ccc3[nH]c4c(c3c2)CCCCC4)c1 | 1.08 | –
33 | CCS(=O)(=O)c1oc(-c2ccc(F)cc2)nc1S(=O)(=O)c1ccccc1 | – | 0.208 µM (active)
34 | CCc1ccc(NC(=O)c2cc(S(=O)(=O)NC3CCCC3)ccc2F)cc1 | 6.25 | –
35 | Nc1cc(=O)nc(SCC(=O)Nc2ccc(F)cc2)n1-c1ccc(Cl)cc1 | 9.49 | –
36 | O=C(Cn1c(-c2cccs2)cc2ccccc21)NCCCN1CCN(c2ccc(F)cc2)CC1 | – | 14.7 µM (active)
37 | O=C(CCCCn1c(=O)[nH]c2ccsc2c1=O)N1CCN(c2cccc(Cl)c2)CC1 | 13.4 | –
38 | COc1ccc(Nc2c3c(nc4nncn24)CCC3)cc1OC | -7.07 | –
39 | CCOc1ccc(-c2cc(NC(=O)c3ccc(C)cc3)c(C(=O)OC)s2)cc1 | -3.56 | –
40 | Cc1ccc(S(=O)(=O)Cc2ccc(C(=O)N3CCN(c4cccc(C)c4C)CC3)o2)cc1 | 0 | –
41 | COc1ccc(Nc2nnc(-c3ccc(C)c(S(=O)(=O)N4CCN(C)CC4)c3)c3ccccc23)cc1 | – | 16.5 µM (active)
42 | O=C(CSCc1ccc(F)cc1)N1CCc2c([nH]c3ccccc23)C1c1ccc(Cl)cc1 (centres undefined) | -19.1 | –
43 | CCC1CCc2nc3sc(C(=O)Nc4ccc(F)c(F)c4)c(N)c3cc2C1 (centres undefined) | – | 5.85 µM (active)
44 | O=C(Nc1ccc(C(F)(F)F)cc1)C1CCCN(S(=O)(=O)c2cccc3cccnc23)C1 (centres undefined) | -23.6 | –
45 | CCC(C)NC(=O)c1cc(Sc2cccc(Cl)c2)nc2ccccc12 (centres undefined) | 6.25 | –
46 | Cc1cccc(NC(c2ccccc2C)c2ccc3ccc(C)nc3c2O)n1 (centres undefined) | 4.5 | –
47 | N#Cc1ccccc1S(=O)(=O)N1CCC(Oc2ccc(-n3cnnn3)cc2)CC1 | -17.1 | –
48 | COc1ccc(-c2nn(C)c3sc(C(=O)Nc4cccc(F)c4)cc23)cc1OC | 0 | –
49 | COCCn1c(=O)[nH]c2cc(C(=O)N3CCN(c4ccc(Cl)cc4)CC3)ccc2c1=O | 29.5 | –
